# The supplement of paper PMC8728848
# Only a selection was taken, and the strongest signals are over-represented in it overall.
# Experiments:
# Experiment in all cases: glycan array binding signal (z-score within array); higher = stronger binding
# Conditions in all cases: glycan notation: IUPAC condensed, linker removed
# Fuc(a1-2)Gal = biological target: Fuc(a1-2)Gal
# Summary of the method: (§1)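 Columns mapping to the same glycan were averaged after glycan names were converted to IUPAC-condensed notation. The data come from 3228 arrays in the Consortium for Functional Glycomics database, limited to those with an available protein sequence. Binding is reported as a within-array Z-score averaged across arrays of one protein sequence and across linkers.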
# [1] = biological target: Fuc(a1-2)Gal(b1-3)GalNAc(b1-4)[Neu5Ac(a2-3)]Gal(b1-4)Glc
# Summary of the method: as §1
# Fuc(a1-2)Gal(b1-3)GlcNAc = biological target: Fuc(a1-2)Gal(b1-3)GlcNAc
# Summary of the method: as §1
# [2] = biological target: Fuc(a1-2)Gal(b1-3)GlcNAc(b1-3)GalNAc
# Summary of the method: as §1
# [3] = biological target: Fuc(a1-2)Gal(b1-4)GlcNAc(b1-2)[Fuc(a1-2)Gal(b1-4)GlcNAc(b1-4)]Man(a1-3)[Fuc(a1-2)Gal(b1-4)GlcNAc(b1-2)Man(a1-6)]Man(b1-4)GlcNAc(b1-4)GlcNAc
# Summary of the method: as §1
# [4] = biological target: Fuc(a1-2)Gal(b1-4)GlcNAc(b1-3)Gal(b1-4)GlcNAc(b1-3)Gal(b1-4)GlcNAc
# Summary of the method: as §1
# [5] = biological target: Fuc(a1-2)Gal(b1-4)GlcNAc(b1-6)GalNAc
# Summary of the method: as §1
# [6] = biological target: Fuc(a1-2)Gal(b1-4)[Fuc(a1-3)]GlcNAc(b1-3)GalNAc
# Summary of the method: as §1
# [7] = biological target: Fuc(a1-2)[Gal(a1-3)]Gal(b1-3)GlcNAc(b1-2)Man(a1-3)[Fuc(a1-2)[Gal(a1-3)]Gal(b1-3)GlcNAc(b1-2)Man(a1-6)]Man(b1-4)GlcNAc(b1-4)[Fuc(a1-6)]GlcNAc
# Summary of the method: as §1
# [8] = biological target: Fuc(a1-2)[Gal(a1-3)]Gal(b1-4)Glc
# Summary of the method: as §1
# [9] = biological target: Fuc(a1-2)[Gal(a1-3)]Gal(b1-4)GlcNAc(b1-2)Man(a1-3)[Fuc(a1-2)[Gal(a1-3)]Gal(b1-4)GlcNAc(b1-2)Man(a1-6)]Man(b1-4)GlcNAc(b1-4)GlcNAc
# Summary of the method: as §1
# [10] = biological target: Fuc(a1-2)[GalNAc(a1-3)]Gal(b1-4)GlcNAc(b1-3)GalNAc
# Summary of the method: as §1
# [11] = biological target: Fuc(a1-2)[GalNAc(a1-3)]Gal(b1-4)[Fuc(a1-3)]GlcNAc(b1-3)GalNAc
# Summary of the method: as §1
# [12] = biological target: Fuc(a1-3)[Gal(b1-4)]GlcNAc(b1-6)[Neu5Ac(a2-3)Gal(b1-3)]GalNAc
# Summary of the method: as §1
# Gal(a1-2)Gal = biological target: Gal(a1-2)Gal
# Summary of the method: as §1
# [13] = biological target: Gal(a1-3)Gal(b1-3)GlcNAc(b1-6)GalNAc
# Summary of the method: as §1
# Gal(a1-3)Gal(b1-4)GlcNAc = biological target: Gal(a1-3)Gal(b1-4)GlcNAc
# Summary of the method: as §1
# [14] = biological target: Gal(b1-3)[Fuc(a1-4)]GlcNAc
# Summary of the method: as §1
# [15] = biological target: Gal(b1-3)[Fuc(a1-4)]GlcNAc(b1-3)Gal(b1-3)[Fuc(a1-4)]GlcNAc
# Summary of the method: as §1
# [16] = biological target: Gal(b1-4)GlcNAc(b1-2)Man(a1-6)Man(b1-4)GlcNAc(b1-4)GlcNAc
# Summary of the method: as §1
# [17] = biological target: Gal(b1-4)GlcNAc(b1-3)Gal(b1-4)GlcNAc
# Summary of the method: as §1
# [18] = biological target: Gal(b1-4)GlcNAc(b1-3)[Gal(b1-4)GlcNAc(b1-6)]Gal(b1-4)GlcNAc
# Summary of the method: as §1
# Gal(b1-6)Gal = biological target: Gal(b1-6)Gal
# Summary of the method: as §1
# [19] = biological target: Gal3S(b1-4)[Fuc(a1-3)]Glc6S
# Summary of the method: as §1
# Gal6S(b1-3)GlcNAc = biological target: Gal6S(b1-3)GlcNAc
# Summary of the method: as §1
# [20] = biological target: GalNAc(a1-3)GalNAc(b1-3)Gal(a1-4)Gal(b1-4)Glc
# Summary of the method: as §1
# GalNAc4S6S(b1-4)GlcNAc = biological target: GalNAc4S6S(b1-4)GlcNAc
# Summary of the method: as §1
# GalNAc6S(b1-4)GlcNAc = biological target: GalNAc6S(b1-4)GlcNAc
# Summary of the method: as §1
# Glc(a1-4)Glc = biological target: Glc(a1-4)Glc
# Summary of the method: as §1
# [21] = biological target: GlcNAc(a1-4)Gal(b1-4)GlcNAc(b1-3)Gal(b1-4)[Fuc(a1-3)]GlcNAc(b1-3)Gal(b1-4)[Fuc(a1-3)]GlcNAc
# Summary of the method: as §1
binder,measurement,setting,value
"Latrophilin-3 (Homo sapiens), Q9HAR2 (protein) MWPSQLLIFMMLLAPIIHAFSRAPIPMAVVRRELSCESYPIELRCPGTDVIMIESANYGRTDDKICDSDPAQMENIRCYLPDAYKIMSQRCNNRTQCAVVAGPDVFPDPCPGTYKYLEVQYECVPYKVEQKVFLCPGLLKGVYQSEHLFESDHQSGAWCKDPLQASDKIYYMPWTPYRTDTLTEYSSKDDFIAGRPTTTYKLPHRVDGTGFVVYDGALFFNKERTRNIVKFDLRTRIKSGEAIIANANYHDTSPYRWGGKSDIDLAVDENGLWVIYATEQNNGKIVISQLNPYTLRIEGTWDTAYDKRSASNAFMICGILYVVKSVYEDDDNEATGNKIDYIYNTDQSKDSLVDVPFPNSYQYIAAVDYNPRDNLLYVWNNYHVVKYSLDFGPLDSRSGQAHHGQVSYISPPIHLDSELERPSVKDISTTGPLGMGSTTTSTTLRTTTLSPGRSTTPSVSGRRNRSTSTPSPAVEVLDDMTTHLPSASSQIPALEESCEAVEAREIMWFKTRQGQIAKQPCPAGTIGVSTYLCLAPDGIWDPQGPDLSNCSSPWVNHITQKLKSGETAANIARELAEQTRNHLNAGDITYSVRAMDQLVGLLDVQLRNLTPGGKDSAARSLNKAMVETVNNLLQPQALNAWRDLTTSDQLRAATMLLHTVEESAFVLADNLLKTDIVRENTDNIKLEVARLSTEGNLEDLKFPENMGHGSTIQLSANTLKQNGRNGEIRVAFVLYNNLGPYLSTENASMKLGTEALSTNHSVIVNSPVITAAINKEFSNKVYLADPVVFTVKHIKQSEENFNPNCSFWSYSKRTMTGYWSTQGCRLLTTNKTHTTCSCNHLTNFAVLMAHVEVKHSDAVHDLLLDVITWVGILLSLVCLLICIFTFCFFRGLQSDRNTIHKNLCISLFVAELLFLIGINRTDQPIACAVFAALLHFFFLAAFTWMFLEGVQLYIMLVEVFESEHSRRKYFYLVGYGMPALIVAVSAAVDYRSYGTDKVCWLRLDTYFIWSFIGPATLIIMLNVIFLGIALYKMFHHTAILKPESGCLDNIKSWVIGAIALLCLLGLTWAFGLMYINESTVIMAYLFTIFNSLQGMFIFIFHCVLQKKVRKEYGKCLRTHCCSGKSTESSIGSGKTSGSRTPGRYSTGSQSRIRRMWNDTVRKQSESSFITGDINSSASLNREGLLNNARDTSVMDTLPLNGNHGNSYSIASGEYLSNCVQIIDRGYNHNETALEKKILKELTSNYIPSYLNNHERSSEQNRNLMNKLVNNLGSGREDDAIVLDDATSFNHEESLGLELIHEESDAPLLPPRVYSTENHQPHHYTRRRIPQDHSESFFPLLTNEHTEDLQSPHRDSLYTSMPTLAGVAATESVTTSTQTEPPPAKCGDAEDVYYKSMPNLGSRNHVHQLHTYYQLGRGSSDGFIVPPNKDGTPPEGSSKGPAHLVTSL",glycan array binding signal (z-score),Fuc(a1-2)Gal,0.041
same,glycan array binding signal (z-score),[1],-0.493
same,glycan array binding signal (z-score),Fuc(a1-2)Gal(b1-3)GlcNAc,-0.169
same,glycan array binding signal (z-score),[2],0.261
same,glycan array binding signal (z-score),[3],-0.478
same,glycan array binding signal (z-score),[4],0.659
same,glycan array binding signal (z-score),[5],2.91
same,glycan array binding signal (z-score),[6],4.34
same,glycan array binding signal (z-score),[7],-0.721
same,glycan array binding signal (z-score),[8],0.962
same,glycan array binding signal (z-score),[9],-0.684
same,glycan array binding signal (z-score),[10],-0.844
same,glycan array binding signal (z-score),[11],4.19
same,glycan array binding signal (z-score),[12],-0.297
same,glycan array binding signal (z-score),Gal(a1-2)Gal,2.83
same,glycan array binding signal (z-score),[13],-0.37
same,glycan array binding signal (z-score),Gal(a1-3)Gal(b1-4)GlcNAc,-0.823
same,glycan array binding signal (z-score),[14],-0.275
same,glycan array binding signal (z-score),[15],-0.618
same,glycan array binding signal (z-score),[16],3.58
same,glycan array binding signal (z-score),[17],-0.111
same,glycan array binding signal (z-score),[18],3.02
same,glycan array binding signal (z-score),Gal(b1-6)Gal,-0.409
same,glycan array binding signal (z-score),[19],-0.622
same,glycan array binding signal (z-score),Gal6S(b1-3)GlcNAc,0.183
same,glycan array binding signal (z-score),[20],-1.16
same,glycan array binding signal (z-score),GalNAc4S6S(b1-4)GlcNAc,1.42
same,glycan array binding signal (z-score),GalNAc6S(b1-4)GlcNAc,3.81
same,glycan array binding signal (z-score),Glc(a1-4)Glc,-0.053
same,glycan array binding signal (z-score),[21],2.21
